Assay results: PubChem BioAssay AID1224921 (Broad Institute, 2016)
The campaign covered roughly 1,400 compounds. About 350 (25%) were called active. Not shown: some 2% with an inconclusive outcome. No rule for the calls is given here. These entries were drawn from the full list. Results with a measured potency or affinity are listed apart.

Test: inhibitors of Clostridioides difficile proliferation – 4-point retest, confirmation (AID 1224921);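 also: plate controls were DMSO wells for no effect and levofloxacin 16 µg/mL wells for full effect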
Settings: Clostridioides difficile clinical isolate growth, OD600, 24 h, stronger effect = lower value; at 30 µM unless noted

Max activity, inactive:
O=C(N[C@@H]1C=C[C@H](CC(=O)N2CCOCC2)O[C@@H]1CO)c1cccc(F)c1 9.1% [at 8 µM], CCCC(=O)Nc1ccc2c(c1)C(=O)N(C)C[C@H](OC)[C@@H](C)CN(CC1CCOCC1)[C@H](C)CO2 -10.3%, O=C(C[C@H]1C[C@H]2c3cc(NS(=O)(=O)c4ccc(F)cc4)ccc3O[C@H]2[C@H](CO)O1)NCc1ccc(-c2ccccc2)cc1 -6.35% [at 1.95 µM], COCC(=O)N1[C@@H]2c3ccc(-c4ccncc4)c(=O)n3C[C@@H]2[C@@H](CO)[C@@H]1C(=O)Nc1ccccc1 -4.68% [at 0.5 µM], C[C@H](NC(=O)C[C@@H]1C[C@@H]2c3cc(NC(=O)NC4CCCCC4)ccc3O[C@@H]2[C@H](CO)O1)c1ccccc1 -12.5% [at 1.95 µM], C[C@@H]1CN([C@H](C)CO)C(=O)Cc2cc(N(C)C)ccc2O[C@@H]1CN(C)Cc1ccc(Oc2ccccc2)cc1 27.6% [at 35 µM], C[C@H](CO)N1C[C@H](C)[C@@H](CN(C)Cc2ccc(C(F)(F)F)cc2)Oc2ccc(N(C)C)cc2CC1=O 14% [at 8 µM], C[C@H](CO)N1C[C@H](C)[C@@H](CN(C)Cc2ccccc2)Oc2ccc(N(C)C)cc2CC1=O 18.1%, C[C@@H]1CN([C@@H](C)CO)C(=O)Cc2cc(N(C)C)ccc2O[C@@H]1CN(C)Cc1ccc(Oc2ccccc2)cc1 32.7%, C[C@@H]1CN([C@@H](C)CO)C(=O)Cc2cc(NC(=O)C3CC3)ccc2O[C@@H]1CN(C)Cc1ccc(Oc2ccccc2)cc1 32.9%, C[C@@H]1CN([C@H](C)CO)C(=O)Cc2cc(N(C)C)ccc2O[C@@H]1CN(C)Cc1ccc(-c2ccccc2)cc1 13.4% [at 8 µM], C[C@@H]1CN([C@H](C)CO)S(=O)(=O)c2ccc(C#Cc3ccccc3)cc2O[C@H]1CN(C)C(=O)Nc1ccccc1 8.1% [at 8 µM], C[C@H](CO)N1C[C@H](C)[C@@H](CN(C)CC2CC2)Oc2cc(-c3ccc(F)cc3)ccc2S1(=O)=O 38%, CCCC#Cc1ccc([C@H]2[C@@H](CO)N(C(=O)C3CCCCC3)[C@H]2C#N)cc1 25.3% [at 8 µM], N#C[C@H]1[C@@H](c2ccc(C#CC3CCCC3)cc2)[C@@H](CO)N1S(=O)(=O)Cc1ccccc1 29.9% [at 8 µM], CN(C)CC(=O)N1[C@H](C#N)[C@H](c2ccc(C#CC3CCCCC3)cc2)[C@@H]1CO 14.2% [at 8 µM], N#C[C@H]1[C@@H](c2ccc(C#CC3CCCCC3)cc2)[C@@H](CO)N1S(=O)(=O)c1ccccc1 31.9% [at 8 µM], Cc1ccccc1S(=O)(=O)N1[C@H](C#N)[C@@H](c2ccc(C#CC3CC3)cc2)[C@@H]1CO 26.6% [at 7.5 µM], CN(C)CC(=O)N1[C@@H](C#N)[C@H](c2ccc(C#CC3CCCCC3)cc2)[C@@H]1CO 22.7% [at 8 µM], CCCC(=O)Nc1ccc2c(c1)C(=O)N(C)C[C@@H](OC)[C@H](C)CN(CC1CCOCC1)[C@H](C)CO2 -10.1%, CCC(=O)N[C@@H]1C=C[C@H](CC(=O)OC)O[C@H]1CO -12.4%, CN1CCN(C(=O)C[C@H]2C[C@H]3c4cc(NC(=O)Cc5ccncc5)ccc4O[C@H]3[C@H](CO)O2)CC1 13.8%, C[C@H](CO)N1C[C@H](C)[C@H](CN(C)Cc2ccc(C(F)(F)F)cc2)OCCCC[C@H](C)Oc2ccc(NC(=O)CCCN(C)C)cc2C1=O 31.1%, C[C@@H]1CN([C@@H](C)CO)C(=O)c2cc(/C=C/c3ccccc3)cnc2O[C@H]1CN(C)C(=O)NC1CCCCC1 -30.5% [at 8 µM], CCCN1C[C@@H](C)[C@H](OC)CN(C)C(=O)c2cc(NC(=O)COC)ccc2OC[C@@H]1C 15%, COc1cccc(S(=O)(=O)Nc2ccc3c(c2)[C@@H]2C[C@H](CC(=O)NC4CCCCC4)O[C@H](CO)[C@@H]2O3)c1 27.9%, COc1ccccc1CNC(=O)C[C@@H]1C[C@@H]2c3cc(NC(=O)Nc4ccc(C(F)(F)F)cc4)ccc3O[C@@H]2[C@H](CO)O1 28.8%, COc1ccccc1CNC(=O)C[C@H]1C[C@@H]2c3cc(NC(=O)Nc4ccc(C(F)(F)F)cc4)ccc3O[C@@H]2[C@H](CO)O1 28%, COc1ccccc1CNC(=O)C[C@H]1C[C@H]2c3cc(NC(=O)Nc4ccc(C(F)(F)F)cc4)ccc3O[C@H]2[C@@H](CO)O1 26.5%, CCCN1C[C@H](C)[C@H](OC)CN(C)C(=O)c2cc(NC(=O)c3cccc(F)c3)ccc2OC[C@H]1C 8.18% [at 8 µM], C[C@@H]1CN([C@H](C)CO)C(=O)c2ccccc2-c2ccccc2CO[C@H]1CN(C)C(=O)[C@H](C)c1ccccc1 15.9%, CC(C)CC#Cc1ccc2c(c1)O[C@@H](CN(C)CC1CCOCC1)[C@H](C)CN([C@H](C)CO)S2(=O)=O 29%, C[C@@H]1CN([C@H](C)CO)C(=O)Cc2cc(NC(=O)C3CC3)ccc2O[C@@H]1CN(C)Cc1ccc(Oc2ccccc2)cc1 25.1%, COc1ccccc1C#Cc1ccc2c(c1)O[C@H](CN(C)Cc1cccnc1)[C@@H](C)CN([C@@H](C)CO)S2(=O)=O 53.8%, CCS(=O)(=O)Nc1ccc2c(c1)C(=O)N(C)C[C@H](OC)[C@@H](C)CN(CC1CCCC1)[C@@H](C)CO2 -15.1% [at 8 µM], C[C@@H]1CN([C@@H](C)CO)S(=O)(=O)c2ccc(C#CC3CCCCC3)cc2O[C@@H]1CN(C)Cc1cccnc1 69.7%, C[C@@H]1CN([C@H](C)CO)S(=O)(=O)c2ccc(-c3ccccc3)cc2O[C@H]1CN(C)Cc1ccncc1 33.9%, COc1ccccc1C#Cc1ccc2c(c1)O[C@@H](CN(C)Cc1cccnc1)[C@H](C)CN([C@@H](C)CO)S2(=O)=O 26.4%, CC(C)C#Cc1ccc([C@@H]2[C@@H](C#N)N(C(=O)C3CCC3)[C@H]2CO)cc1 32.2% [at 8 µM], C[C@@H]1CN([C@@H](C)CO)S(=O)(=O)c2ccc(C3=CCCCC3)cc2O[C@H]1CN(C)Cc1ccncc1 29.4%, CCCC#Cc1ccc2c(c1)O[C@H](CN(C)Cc1ccncc1)[C@@H](C)CN([C@H](C)CO)S2(=O)=O 11.6%, COCC(=O)Nc1ccc2c(c1)OC[C@H](C)N(Cc1cncnc1)C[C@@H](C)[C@@H](OC)CN(C)C2=O -11.6%, O=C(Nc1cc(F)ccc1F)N[C@H]1CC[C@@H](CC(=O)N2CCc3ccccc3C2)O[C@H]1CO -5.46% [at 0.5 µM], O=C(C[C@H]1C=C[C@@H](NC(=O)c2ccccn2)[C@H](CO)O1)NCc1cc(F)cc(F)c1 7.65%, CO[C@H]1CN(C)C(=O)c2cc(NC(=O)c3ccccc3)ccc2OC[C@H](C)N(CC2CC2)C[C@H]1C -5.21% [at 8 µM], O=C(Nc1cc(F)ccc1F)N[C@@H]1CC[C@H](CC(=O)N2CCc3ccccc3C2)O[C@@H]1CO 29.6%, CCCC#Cc1ccc2c(c1)O[C@H](CN(C)Cc1cccnc1)[C@@H](C)CN([C@H](C)CO)S2(=O)=O 41%, CO[C@H]1CN(C)C(=O)c2cc(NC(C)=O)ccc2OC[C@H](C)N(Cc2nccs2)C[C@H]1C 16%, O=C1O[C@@H](c2ccccc2)[C@@H](c2ccccc2)N2[C@@H](c3ccc(O)cc3)[C@]3(C(=O)Nc4ccc(C#CC5=CCCCC5)cc43)[C@@H](C(=O)O)[C@H]12 28.7% [at 8 µM], CCCNC(=O)N[C@@H]1C=C[C@@H](CC(=O)N2CCN(C)CC2)O[C@H]1CO -11.4%, Cc1noc(C)c1NC(=O)N[C@H]1CC[C@H](CC(=O)Nc2ccc(-c3ccccc3)cc2)O[C@H]1CO 16%, CCCC(=O)Nc1ccc2c(c1)C(=O)N(C)[C@H]1CC[C@@H](CC(=O)OC)O[C@@H]1CO2 -11% [at 0.5 µM], Cc1ccc(-c2ccc3c(c2)O[C@@H](CN(C)Cc2cccnc2)[C@H](C)CN([C@H](C)CO)S3(=O)=O)cc1 16.8%, NC(=O)[C@H]1[C@@H]2C(=O)O[C@@H](c3ccccc3)[C@@H](c3ccccc3)N2[C@@H](c2ccc(O)cc2)[C@]12C(=O)Nc1ccc(C#CC3(O)CCCCCC3)cc12 32.1%, C[C@H]1CN([C@@H](C)CO)S(=O)(=O)c2ccc(C#CC3(O)CCCC3)cc2O[C@H]1CN(C)C(=O)Nc1ccc(F)cc1 15.4% [at 8 µM], C[C@H](CO)N1C[C@H](C)[C@@H](CN(C)Cc2ccc(Cl)c(Cl)c2)Oc2ccc(NS(=O)(=O)c3ccccc3)cc2CC1=O 28.2%, CO[C@@H]1CN(C)C(=O)c2cc(NC(=O)c3ccc(Oc4ccccc4)cc3)ccc2OC[C@H](C)NC[C@H]1C -11.3% [at 0.5 µM], CC(C)CC#Cc1ccc2c(c1)O[C@@H](CN(C)Cc1ccncc1)[C@@H](C)CN([C@H](C)CO)S2(=O)=O 7.2% [at 0.5 µM], O=C(C[C@@H]1CC[C@@H](NC(=O)CCN2CCCCC2)[C@@H](CO)O1)Nc1nccs1 -8.84% [at 1.95 µM]
